Records with an inconclusive call do not appear. Calls of active or inactive are those of the source. Calls follow the shape of the dose curve; as a rule, active = well fitted curve in the direction sought with a large enough effect in the repeat runs; inconclusive = weak or mixed curves; inactive = no such curve, though single readings can be large; an effect the other way counts as inactive or inconclusive.
Columns and labels:
[1] = molecular target: Cytochrome P450 2D6 (Homo sapiens) (UniProt P10635); experiment: Cytochrome P450 Family 2 Subfamily D Member 6 (CYP2D6) small molecule antagonists: luciferase reporter qHTS assay (AID 1671196); also: nearly all actives have a fitted effect of over 50% in size; also: potency is read from the fitted curve at half-maximal effect; as to activity change, negative = inhibition: series mostly up to about 120 µM
Chain of Cytochrome P450 2D6 (Homo sapiens) (P10635 whole entry, looked up): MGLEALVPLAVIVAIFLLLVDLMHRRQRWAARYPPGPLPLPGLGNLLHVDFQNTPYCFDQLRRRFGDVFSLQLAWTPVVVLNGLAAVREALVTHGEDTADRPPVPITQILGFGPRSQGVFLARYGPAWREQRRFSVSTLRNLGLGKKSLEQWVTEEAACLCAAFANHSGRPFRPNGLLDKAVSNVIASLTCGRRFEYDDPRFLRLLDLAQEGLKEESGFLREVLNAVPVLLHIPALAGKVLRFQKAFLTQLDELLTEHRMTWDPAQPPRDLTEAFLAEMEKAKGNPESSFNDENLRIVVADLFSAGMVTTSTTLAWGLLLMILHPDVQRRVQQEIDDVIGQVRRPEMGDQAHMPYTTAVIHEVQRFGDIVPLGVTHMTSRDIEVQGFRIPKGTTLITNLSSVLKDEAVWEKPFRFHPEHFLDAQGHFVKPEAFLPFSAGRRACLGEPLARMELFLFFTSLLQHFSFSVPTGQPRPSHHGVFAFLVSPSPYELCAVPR
Summary of the method: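 Luminogenic proluciferin substrate, CYP2D6 enzyme; 10 min RT preincubation with compound, NADPH regeneration system added, 1 h RT. Stop/detection reagent, 20 min RT, luminescence read (RLU). Signal proportional to CYP activity.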

[2] = molecular target: Cytochrome P450 2C19 (Homo sapiens) (UniProt P33261); experiment: Cytochrome P450 Family 2 Subfamily C Member 19 (CYP2C19) small molecule antagonists: luciferase reporter qHTS assay (AID 1671197); also: nearly all actives have a fitted effect of over 65% in size; also: potency is read from the fitted curve at half-maximal effect; as to activity change, negative = inhibition: series mostly up to about 120 µM
Chain of Cytochrome P450 2C19 (Homo sapiens) (P33261 whole entry, looked up): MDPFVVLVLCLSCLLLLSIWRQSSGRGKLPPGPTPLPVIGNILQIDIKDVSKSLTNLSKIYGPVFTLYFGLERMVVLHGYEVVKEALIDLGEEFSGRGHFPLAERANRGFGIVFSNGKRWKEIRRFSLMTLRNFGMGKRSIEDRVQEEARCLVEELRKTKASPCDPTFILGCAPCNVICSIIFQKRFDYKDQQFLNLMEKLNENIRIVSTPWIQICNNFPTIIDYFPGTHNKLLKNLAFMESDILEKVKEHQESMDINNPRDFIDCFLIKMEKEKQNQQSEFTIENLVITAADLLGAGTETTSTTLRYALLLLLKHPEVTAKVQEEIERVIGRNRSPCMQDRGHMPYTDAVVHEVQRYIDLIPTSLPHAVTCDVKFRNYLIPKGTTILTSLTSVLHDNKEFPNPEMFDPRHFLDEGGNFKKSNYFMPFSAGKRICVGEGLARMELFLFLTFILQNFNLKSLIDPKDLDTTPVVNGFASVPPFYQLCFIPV
Summary of the method: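 P450-Glo CYP2C19 screening system; proluciferin substrate; DMSO compound stocks; 10 min RT preincubation; NADPH regeneration, 1 h at 37C; luciferin detection reagent, 20 min RT; luminescence as RLU.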

[3] = molecular target: Cytochrome P450 2C9 (Homo sapiens) (UniProt P11712); experiment: Cytochrome P450 Family 2 Subfamily C Member 9 (CYP2C9) small molecule antagonists: luciferase reporter qHTS assay (AID 1671198); also: nearly all actives have a fitted effect of over 50% in size; also: potency is read from the fitted curve at half-maximal effect; as to activity change, negative = inhibition: series mostly up to about 120 µM
Chain of Cytochrome P450 2C9 (Homo sapiens) (P11712 whole entry, looked up): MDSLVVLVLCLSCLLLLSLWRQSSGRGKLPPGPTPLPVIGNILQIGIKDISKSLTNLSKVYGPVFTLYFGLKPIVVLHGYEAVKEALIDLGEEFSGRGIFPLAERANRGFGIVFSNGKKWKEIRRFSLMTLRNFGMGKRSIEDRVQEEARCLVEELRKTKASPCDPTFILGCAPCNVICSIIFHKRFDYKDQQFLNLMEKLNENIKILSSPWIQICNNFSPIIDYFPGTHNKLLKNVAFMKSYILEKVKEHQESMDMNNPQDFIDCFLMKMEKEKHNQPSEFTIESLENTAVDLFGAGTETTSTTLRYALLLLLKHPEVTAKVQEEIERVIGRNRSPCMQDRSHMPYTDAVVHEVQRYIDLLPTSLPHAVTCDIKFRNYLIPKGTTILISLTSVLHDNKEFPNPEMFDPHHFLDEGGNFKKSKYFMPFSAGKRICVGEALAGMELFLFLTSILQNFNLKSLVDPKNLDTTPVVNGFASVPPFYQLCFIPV
Summary of the method: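 P450-Glo proluciferin substrate with CYP2C9 enzyme; 10 min RT preincubation, then NADPH regeneration 1 h at 37C; luciferin detection reagent 20 min RT, luminescence in relative luminescence units.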

[4] = molecular target: Cytochrome P450 1A2 (Homo sapiens) (UniProt P05177); experiment: Cytochrome P450 Family 1 Subfamily A Member 2 (CYP1A2) small molecule antagonists: luciferase reporter qHTS assay (AID 1671199); also: nearly all actives have a fitted effect of over 50% in size; also: potency is read from the fitted curve at half-maximal effect; as to activity change, negative = inhibition: series mostly up to about 120 µM
Chain of Cytochrome P450 1A2 (Homo sapiens) (P05177 whole entry, looked up): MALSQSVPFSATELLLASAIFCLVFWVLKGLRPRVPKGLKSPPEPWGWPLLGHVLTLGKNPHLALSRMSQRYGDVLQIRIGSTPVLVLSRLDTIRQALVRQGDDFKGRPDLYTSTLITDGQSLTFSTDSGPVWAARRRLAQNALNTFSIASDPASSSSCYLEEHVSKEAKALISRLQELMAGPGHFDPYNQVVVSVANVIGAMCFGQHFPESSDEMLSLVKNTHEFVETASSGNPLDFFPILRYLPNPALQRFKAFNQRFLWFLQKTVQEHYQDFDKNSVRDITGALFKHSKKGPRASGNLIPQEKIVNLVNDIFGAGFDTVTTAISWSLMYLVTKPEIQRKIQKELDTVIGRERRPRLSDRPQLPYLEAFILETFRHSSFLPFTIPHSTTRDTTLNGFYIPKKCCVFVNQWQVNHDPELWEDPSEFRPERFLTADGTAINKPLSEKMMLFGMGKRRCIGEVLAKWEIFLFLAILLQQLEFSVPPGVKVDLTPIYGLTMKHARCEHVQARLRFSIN
Summary of the method: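 Luminescence readout (relative luminescence units) after luciferin detection reagent, 20 min RT. Preceded by 1 h room-temperature CYP1A2 reaction with NADPH regeneration solution following 10 min compound preincubation with enzyme and proluciferin substrate. Furafylline positive control.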

[5] = molecular target: Voltage-gated inwardly rectifying potassium channel KCNH2 (Homo sapiens) (UniProt Q12809); experiment: Human Ether-a-go-go-Related Gene (hERG) channel small molecule antagonists: fluorescence cell-based qHTS assay (AID 1671200);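 also: hERG-expressing U2OS cells given a thallium stimulus after FluxOR II dye loading; series mostly up to about 77 µM; nearly all actives have a fitted effect of over 50% in size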
Chain of Voltage-gated inwardly rectifying potassium channel KCNH2 (Homo sapiens) (Q12809 whole entry, looked up): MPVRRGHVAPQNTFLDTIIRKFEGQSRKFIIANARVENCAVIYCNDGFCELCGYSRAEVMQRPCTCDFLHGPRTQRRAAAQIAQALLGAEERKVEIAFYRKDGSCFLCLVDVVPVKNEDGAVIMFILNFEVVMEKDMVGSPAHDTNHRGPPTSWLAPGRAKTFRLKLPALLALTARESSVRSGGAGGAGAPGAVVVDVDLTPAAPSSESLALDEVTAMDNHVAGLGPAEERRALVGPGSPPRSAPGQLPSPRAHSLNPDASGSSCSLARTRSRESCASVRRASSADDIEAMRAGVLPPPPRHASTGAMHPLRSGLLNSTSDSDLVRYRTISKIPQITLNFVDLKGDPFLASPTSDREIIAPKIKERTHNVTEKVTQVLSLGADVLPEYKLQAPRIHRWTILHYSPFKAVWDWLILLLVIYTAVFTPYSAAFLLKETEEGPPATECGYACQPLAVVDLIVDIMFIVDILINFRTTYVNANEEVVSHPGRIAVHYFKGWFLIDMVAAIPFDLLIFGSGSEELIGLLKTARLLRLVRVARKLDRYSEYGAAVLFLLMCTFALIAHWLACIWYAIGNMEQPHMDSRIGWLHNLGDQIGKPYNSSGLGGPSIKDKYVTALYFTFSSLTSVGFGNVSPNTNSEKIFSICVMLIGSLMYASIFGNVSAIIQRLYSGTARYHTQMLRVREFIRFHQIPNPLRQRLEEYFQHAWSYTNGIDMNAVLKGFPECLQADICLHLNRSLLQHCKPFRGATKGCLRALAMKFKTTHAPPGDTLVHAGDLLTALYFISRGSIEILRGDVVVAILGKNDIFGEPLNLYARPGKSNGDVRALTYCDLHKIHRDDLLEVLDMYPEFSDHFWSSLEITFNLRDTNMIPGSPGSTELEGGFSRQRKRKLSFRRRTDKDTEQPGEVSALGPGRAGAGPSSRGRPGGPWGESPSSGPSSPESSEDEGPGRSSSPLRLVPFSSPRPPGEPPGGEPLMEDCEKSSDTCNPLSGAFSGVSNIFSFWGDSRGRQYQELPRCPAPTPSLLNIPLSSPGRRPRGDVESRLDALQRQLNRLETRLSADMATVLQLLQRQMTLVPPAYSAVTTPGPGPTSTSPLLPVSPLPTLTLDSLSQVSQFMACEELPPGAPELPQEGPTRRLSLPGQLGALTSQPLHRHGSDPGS
Summary of the method: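 Kinetic two-minute fluorescence traces, sampled at 1 s, were collected following thallium stimulus of U2OS cells (1000 per well) that had been cultured overnight at 37 C and loaded with FluxOR II.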

[6] = molecular target: Cytochrome P450 3A4 (Homo sapiens) (UniProt P08684); experiment: Cytochrome P450 Family 3 Subfamily A Member 4 (CYP3A4) small molecule antagonists: luciferase reporter qHTS assay (AID 1671201)
Chain of Cytochrome P450 3A4 (Homo sapiens) (P08684 whole entry, looked up): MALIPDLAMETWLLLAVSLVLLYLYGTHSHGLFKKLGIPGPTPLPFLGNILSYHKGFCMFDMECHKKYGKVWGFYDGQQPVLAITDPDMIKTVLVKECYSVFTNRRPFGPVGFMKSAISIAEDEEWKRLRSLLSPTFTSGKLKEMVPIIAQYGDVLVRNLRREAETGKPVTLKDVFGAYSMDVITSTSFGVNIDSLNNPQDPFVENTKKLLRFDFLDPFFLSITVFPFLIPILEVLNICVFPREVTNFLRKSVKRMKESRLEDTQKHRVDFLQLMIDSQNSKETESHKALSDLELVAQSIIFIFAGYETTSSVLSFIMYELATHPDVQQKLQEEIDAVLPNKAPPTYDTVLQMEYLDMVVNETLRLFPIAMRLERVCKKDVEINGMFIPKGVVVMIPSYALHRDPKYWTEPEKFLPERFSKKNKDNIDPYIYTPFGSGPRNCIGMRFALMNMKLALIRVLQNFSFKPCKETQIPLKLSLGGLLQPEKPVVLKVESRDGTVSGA
Summary of the method: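 Proluciferin-to-luciferin conversion by CYP3A4, NADPH-regenerated, 1 h RT; luminescence read as RLU. Ketoconazole as control.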
% is scaled to controls: 0 for no effect and ±100 for the full control effect.

CC(C)c1ccc2oc3nc(N)c(C(=O)O)cc3c(=O)c2c1
inactive: Potency [5]
active: Potency [1] 15.5 µM | Potency [2] 15.5 µM | Potency [3] 13.8 µM | Potency [4] 17.4 µM

CCCCCOC(=O)Nc1nc(=O)n([C@@H]2O[C@H](C)[C@@H](O)[C@H]2O)cc1F
inactive: Potency [1] | Potency [2] | Potency [3] | Potency [4] | Potency [5] | Potency [6]

C=C[Si](OC)(OC)OC
active: Potency [4] 34.2 µM
inactive: Potency [1] | Potency [2] | Potency [3] | Potency [5] | Potency [6]

CCCCCCCCCCCCCCCCCC(=O)OCCCCCCCCCCCCCC(C)C
inactive: Potency [1] | Potency [2] | Potency [3] | Potency [4] | Potency [5] | Potency [6]

OCCCCCCO
active: Potency [1] 36 µM | Potency [2] 12.8 µM | Potency [3] 40.4 µM | Potency [4] 40.4 µM
inactive: Potency [5]

C=C(C)C(=O)OCCCCCCCCCCCCCCCCCC
inactive: activity change, negative = inhibition [1] 2.34% [at 23.6 µM] | activity change, negative = inhibition [2] -16.6% [at 23.6 µM] | activity change, negative = inhibition [3] -1.15% [at 23.6 µM] | Potency [4] | activity change, negative = inhibition [5] -0.193% [at 15.8 µM] | activity change, negative = inhibition [6] 2.34% [at 23.6 µM]

Cc1ccccc1C(=O)O
inactive: Potency [1] | Potency [2] | Potency [3] | Potency [4] | Potency [5] | Potency [6]

CC1(C)SC(C)(C)SC(C)(C)S1
inactive: Potency [1] | Potency [2] | Potency [3] | Potency [4] | Potency [5] | Potency [6]

CCCC=O
inactive: Potency [1] | Potency [2] | Potency [3] | Potency [4] | Potency [5] | Potency [6]

C=C(C)[C@@H]1CCC2=CC(=O)C[C@@H](C)[C@]2(C)C1
active: Potency [2] 6.33 µM | Potency [3] 39.9 µM
inactive: Potency [1] | Potency [4] | Potency [5] | Potency [6]

COc1ccc(NC(C)=O)cc1
active: Potency [1] 41 µM | Potency [4] 36.5 µM
inactive: Potency [2] | Potency [3] | Potency [5] | Potency [6]

C#CC(C)(O)CC(C)C (stereo unspecified)
inactive: Potency [1] | Potency [2] | Potency [3] | Potency [4] | Potency [5] | Potency [6]

O=c1[nH]c(=O)n([C@H]2O[C@H](CO)[C@@H](O)[C@@H]2O)cc1/C=C\Br
inactive: Potency [1] | Potency [2] | Potency [3] | Potency [4] | Potency [5] | Potency [6]

COc1ccc2cc(C=O)ccc2c1
inactive: Potency [1] | Potency [5] | Potency [6]
active: Potency [2] 15.5 µM | Potency [3] 17.4 µM | Potency [4] 13.8 µM

C[C@H]1O[C@@H](n2cc(F)c(=O)[nH]c2=O)[C@H](O)[C@@H]1O
inactive: Potency [1] | Potency [2] | Potency [3] | Potency [4] | Potency [5] | Potency [6]

O=C(O)Cc1cc(I)c(Oc2cc(I)c(O)c(I)c2)c(I)c1
inactive: Potency [1] | Potency [2] | Potency [4] | Potency [5] | Potency [6]
active: Potency [3] 34.9 µM

NC(=O)c1ncn([C@@H]2O[C@H](CO)[C@@H](O)[C@H]2O)c1N
inactive: Potency [1] | Potency [2] | Potency [3] | Potency [4] | Potency [5] | Potency [6]

O=C(O)c1ccc[n+]([O-])c1
inactive: Potency [1] | Potency [2] | Potency [3] | Potency [4] | Potency [5] | Potency [6]

COc1cc(C)cc(O)c1
active: Potency [4] 35.6 µM
inactive: Potency [1] | Potency [2] | Potency [3] | Potency [6]

O=C1CC2(CCCC2)CC(=O)N1
inactive: Potency [1] | Potency [2] | Potency [3] | Potency [4] | Potency [5] | Potency [6]

CCCC(C)CO (stereo unspecified)
active: Potency [1] 79.7 µM | Potency [4] 35.6 µM
inactive: Potency [2] | Potency [3] | Potency [5] | Potency [6]

CO[Si](CCCNCCC[Si](OC)(OC)OC)(OC)OC
inactive: Potency [1] | Potency [2] | Potency [3] | Potency [4] | Potency [5] | Potency [6]

CC(=O)c1ccc(C)cc1
inactive: Potency [1] | Potency [2] | Potency [3] | Potency [4] | Potency [6]

NCC[C@H](O)C(=O)N[C@@H]1C[C@H](N)[C@@H](O[C@H]2O[C@H](CN)[C@@H](O)[C@H](O)[C@H]2O)[C@H](O)[C@H]1O[C@H]1O[C@H](CO)[C@@H](O)[C@H](N)[C@H]1O
inactive: activity change, negative = inhibition [1] -0.464% [at 0.435 µM] | activity change, negative = inhibition [2] 3.5% [at 0.435 µM] | activity change, negative = inhibition [3] 0.45% [at 0.435 µM] | activity change, negative = inhibition [4] 12.4% [at 0.435 µM] | activity change, negative = inhibition [5] 0.203% [at 0.29 µM] | activity change, negative = inhibition [6] 8.51% [at 0.435 µM]

CNc1ncnc2nc[nH]c12
inactive: Potency [1] | Potency [2] | Potency [3] | Potency [4] | Potency [5] | Potency [6]

COc1cccc(Br)c1
inactive: Potency [1] | Potency [2] | Potency [3] | Potency [4] | Potency [5] | Potency [6]

O=C(O)C1CCC1
inactive: Potency [1] | Potency [2] | Potency [3] | Potency [4] | Potency [5] | Potency [6]

CC(O)CN(CCCN(C)C)CCCN(C)C (stereo unspecified)
inactive: Potency [1] | Potency [2] | Potency [3] | Potency [4] | Potency [5] | Potency [6]

Cc1c(C)n(CCN(C)C)c2ccc(C(=O)OCCN(C)C)cc12
active: Potency [4] 17.4 µM
inactive: Potency [1] | Potency [2] | Potency [3] | Potency [5] | Potency [6]

C1CCCCCCCCCCC1
inactive: activity change, negative = inhibition [1] -0.464% [at 23.6 µM] | activity change, negative = inhibition [2] -20.8% [at 23.6 µM] | activity change, negative = inhibition [3] -1.08% [at 23.6 µM] | Potency [4] | activity change, negative = inhibition [5] -1.65% [at 15.8 µM] | activity change, negative = inhibition [6] 3.28% [at 23.6 µM]
